The sample as a whole holds a higher share of hits than the screen did.
KDM5B inh: KDM5B demethylase inhibition; Q9UGL1; KDM5B demethylase, FDH-coupled NADH fluorescence (FDH is formaldehyde dehydrogenase); Potency, µM (top dose mostly 57.7 µM), hits mostly inhibitors; actives 2.6% (n = 220,000); AID 1347165; active means well fitted inhibition curve with a large enough effect; further: 0% is about no effect; nearly all actives have a fitted effect of over 70% in size
Target sequence (Q9UGL1 whole entry, looked up): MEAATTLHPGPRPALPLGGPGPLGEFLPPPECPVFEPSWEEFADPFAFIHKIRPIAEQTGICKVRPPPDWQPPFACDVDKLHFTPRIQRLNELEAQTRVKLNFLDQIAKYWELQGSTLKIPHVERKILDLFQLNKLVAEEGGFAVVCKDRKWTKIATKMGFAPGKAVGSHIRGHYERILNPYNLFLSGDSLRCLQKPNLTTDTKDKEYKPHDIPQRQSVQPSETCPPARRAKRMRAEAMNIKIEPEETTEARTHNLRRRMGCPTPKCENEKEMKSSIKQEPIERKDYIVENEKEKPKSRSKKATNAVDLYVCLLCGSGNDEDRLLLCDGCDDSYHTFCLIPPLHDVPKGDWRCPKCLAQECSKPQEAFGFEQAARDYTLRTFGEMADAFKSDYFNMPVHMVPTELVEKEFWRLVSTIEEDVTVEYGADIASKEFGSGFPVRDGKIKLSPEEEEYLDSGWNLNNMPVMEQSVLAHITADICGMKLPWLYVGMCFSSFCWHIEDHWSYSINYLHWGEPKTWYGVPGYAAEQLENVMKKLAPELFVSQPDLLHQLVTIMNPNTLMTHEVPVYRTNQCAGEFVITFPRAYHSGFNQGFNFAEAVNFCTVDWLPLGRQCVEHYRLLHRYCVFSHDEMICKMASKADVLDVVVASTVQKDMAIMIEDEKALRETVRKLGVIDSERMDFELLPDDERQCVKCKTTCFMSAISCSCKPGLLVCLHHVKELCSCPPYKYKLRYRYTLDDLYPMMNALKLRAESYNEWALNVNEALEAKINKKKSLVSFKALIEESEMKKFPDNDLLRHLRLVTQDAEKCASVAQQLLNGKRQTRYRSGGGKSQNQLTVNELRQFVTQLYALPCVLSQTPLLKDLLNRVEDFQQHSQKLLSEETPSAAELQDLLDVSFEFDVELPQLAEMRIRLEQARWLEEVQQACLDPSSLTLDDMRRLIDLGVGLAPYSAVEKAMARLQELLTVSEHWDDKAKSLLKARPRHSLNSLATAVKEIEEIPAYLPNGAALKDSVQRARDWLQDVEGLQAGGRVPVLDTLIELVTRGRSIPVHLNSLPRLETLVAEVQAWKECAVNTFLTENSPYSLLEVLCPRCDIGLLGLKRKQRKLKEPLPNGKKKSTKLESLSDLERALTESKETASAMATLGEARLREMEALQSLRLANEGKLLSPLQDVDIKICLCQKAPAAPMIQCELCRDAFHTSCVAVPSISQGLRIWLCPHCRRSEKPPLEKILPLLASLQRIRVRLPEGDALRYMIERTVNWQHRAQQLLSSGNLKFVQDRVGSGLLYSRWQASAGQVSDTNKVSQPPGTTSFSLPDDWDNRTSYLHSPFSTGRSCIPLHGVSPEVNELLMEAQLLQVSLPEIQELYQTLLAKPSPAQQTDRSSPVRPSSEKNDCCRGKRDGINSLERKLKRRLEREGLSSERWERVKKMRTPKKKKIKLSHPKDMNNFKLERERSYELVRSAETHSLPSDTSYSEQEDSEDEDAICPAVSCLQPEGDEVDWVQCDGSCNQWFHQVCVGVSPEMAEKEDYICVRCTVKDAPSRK
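Inhibition is measured as reduced NADH fluorescence generation from FDH coupling to formaldehyde release. Truncated KDM5BΔAP at 200 nM final acts on H3K4me3 peptide (12.5 µM in substrate mix) in pH 7.5 HEPES buffer with Tween-20, 30 min, room temperature.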
* marks the source's active call; other numbers are inactive results; i = inactive. Potency means the concentration at half of the fitted maximal effect.

SMILES | KDM5B inh
COc1ccc(C2Cn3nnc(-c4nc(-c5ccc(OC)c(F)c5)no4)c3CO2)cc1 (stereo not given) | i
Cc1ccc(C2(C)NC(=O)N(Cc3coc(-c4cccs4)n3)C2=O)cc1 (stereo not given) | i
CC(C)Nc1nc(-c2ccc(NC(=O)C(C)(C)C)cc2)cs1 | i
CC1=C(C)CC(C(=O)N2CCc3ccccc3C2)C(C(=O)O)C1 (stereo not given) | i
O=C(NCCN1CCOCC1)c1nn2c(C(F)(F)F)cc(-c3ccccc3)nc2c1Br | i
N#Cc1ccc(C(=O)N2CCC3(CC2)CN(c2ncccn2)CC3CO)cc1 (stereo not given) | 22µM*
O=C(NC1CC1)c1ccc(Sc2ccccn2)cc1 | i
O=C(O)COCC(=O)N[C@H]1CCN2C(=O)c3cc(-c4ccc5c(c4)OCO5)ccc3NC(=O)[C@H]12 | i
Cc1ccc(CN(C)Cc2ccco2)cc1 | i
C#CCNC(=O)c1cc(-c2ccc([S+](C)(=O)[O-])cc2)c2cccn2n1 | i
Cc1ccc(C)c(N2CCN(C(=O)c3noc(-c4ccc[nH]c4=O)n3)CC2)c1 | 28µM*
COc1ccc(-c2nn(-c3ccccc3)cc2C2CC(c3cccs3)=NN2S(C)(=O)=O)cc1 (stereo not given) | i
Cc1ccc(NC(=O)c2nc3ccccc3nc2N2CCOCC2)cc1Cl | i
COc1cccc([S+](=O)([O-])N2CCC3(CC2)CNC(=O)c2ccccc2O3)c1 | i
Cc1ccccc1CNC(=O)c1cc2cn(C(C)C)cc2s1 | 18µM*
Cc1cc(C(=O)NCC(F)(F)F)c2c(C3CCNC3)noc2n1 (stereo not given) | i
COc1ccc(C(=O)NCCn2ccn3nc(-c4cc(C)ccc4C)cc3c2=O)cc1F | i
CC(=O)c1cc2c(cc1NC(=O)c1cccc(F)c1)OCCO2 | i
O=C(CCn1c(=O)oc2cc(S(=O)(=O)N3CCCC3)ccc21)Nc1ccc(OC(F)(F)F)cc1 | i
CCn1ccc2sc(C)c(C(=O)NCCC(C)C)c2c1=O | i
COC[C@@H]1CCCN1Cc1cn(Cc2ccccc2)nc1-c1cc2ccccc2o1 | i
CCc1ccc(-c2cc(C(F)(F)F)n3nc(C(=O)NCc4cnn(C)c4)cc3n2)s1 | i
COc1ccccc1OC(C)C(=O)Nc1ccccc1C(=O)NCC1CCCO1 (stereo not given) | i
COc1ccc2[nH]c(C(=O)N3CCCCCNC(=O)[C@@H]4CCC[C@@H]43)cc2c1 | 28µM*
COc1ccccc1CNC(=O)c1cc2c(N3CCCC3)nc(C)cn2n1 | 28µM*
SMILES | KDM5B inh
CC(C)c1ccc(/C=N/NC(=O)Cc2cccc3ccccc23)cc1 | i
Cc1ccc(S(=O)(=O)c2nnn3c2nc(N2CCOCC2)c2ccccc23)cc1 | 79µM*
CCn1cnc2c1c(=O)n(CC(=O)Nc1ccccc1N1CCCC1=O)c(=O)n2Cc1ccccc1 | i
O=c1[nH]c(=O)n(-c2ccccc2F)c2c1C(C(F)(F)F)(C(F)(F)F)N=C(c1ccncc1)N2 | i
O=C(CN1CCN(C(=O)c2cc3ccccc3[nH]2)CC1)N1CCCCCC1 | i
COc1cccc(CN2CC[C@@H](CO)N(C)c3nc(C)ccc3C2)c1 | 35µM*
CC(C)N(Cc1ccccc1)Cc1nnc2cc(-c3nc(-c4ccccc4)no3)ccn12 | 28µM*
Cn1c(CCn2ccccc2=O)nc2cc(NS(=O)(=O)c3ccc(Cl)cc3)ccc21 | i
OCC1(Cc2cccc(Cl)c2)CCCN(Cc2nc(-c3ccc(F)cc3)cs2)C1 (stereo not given) | i
NC(=O)C1CN(CC(=O)Nc2ccccc2Sc2ccccc2)c2ccccc2O1 (stereo not given) | i
Cc1ccc2nc(C)c(C(=O)N3CCN(Cc4ccccc4C)CC3)cc2c1 | i
O=C(Nc1nc(-c2ccc(Cl)s2)cs1)C1CCN(C(=O)C2CC2)CC1 | i
COc1ccc(C(=O)NCC(=O)N2CCCCCCNC(=O)CC2c2ccccc2)c(OC)c1 (stereo not given) | i
O=C(Nc1ccc2oc(-c3ccccc3)cc(=O)c2c1)c1ccc(F)cc1 | i
COc1ccc(CNC(=O)c2nc(-c3ccccc3)oc2C)cc1OC | i
O=C(O)c1ccccc1NS(=O)(=O)c1cc([N+](=O)[O-])ccc1N/N=C/c1ccsc1 | i
O=C(NCc1ccc(Cl)cc1)c1ccc2cc[nH]c2n1 | 112µM*
O=C(CSC1=NC2(CCCCC2)N=C1c1cccs1)NCc1ccc(F)cc1 | i
COc1ccccc1-c1ccnc(N[C@H]2CO[C@H]3[C@@H]2OC[C@@H]3NS(=O)(=O)c2ccc(NC(C)=O)cc2)n1 | i
Cc1ccc(S(=O)(=O)N2CCN(Cc3csc(C)n3)CC2)c(Br)c1 | i
COc1ccc(Oc2coc3cc(OCc4ccc(F)cc4)ccc3c2=O)cc1 | i
CCn1c(SCC(=O)c2ccc[nH]2)nnc1-c1ccc(OC)cc1 | i
COc1ccc(-c2cc(-c3cccc(NC(C)=O)c3)cn3cncc23)cc1 | 8.9µM*
CC(OC(=O)c1ccc(O)cc1)C(=O)C12CC3CC(CC(C3)C1)C2 (stereo not given) | i
Cc1cn2nc(-c3nc(C4CCCN(C(=O)c5cccc(Cl)c5)C4)no3)cc2c(=O)[nH]1 (stereo not given) | i
SMILES | KDM5B inh
O=C(COc1ccc([N+](=O)[O-])c(F)c1)Nc1ccc2c(c1)CCC2 | i
CCC(C)NC(=O)Cc1csc2nc(C)c(-c3cc(C)n(-c4ccc(C)cc4)n3)c(=O)n12 (stereo not given) | 28µM*
c1ccc(CCc2nnc(CC3CCCCC3)s2)cc1 | i
COCCn1ccc2c(C3=CCOCC3)nc(-c3cccc4cn[nH]c34)cc21 | 35µM*
CC1CN(C(=O)N2CCC(C(=O)NCc3ccccc3)CC2)c2ccccc2O1 (stereo not given) | i
Cc1oc(-c2ccccc2)nc1CC(=O)NCCc1cccc(F)c1 | i
O=C(O)c1ccc(N2CCOCC2)nc1 | i
COc1ccc(S(=O)(=O)Nc2ccc3c(c2)N(C(=O)c2cccnc2)CC3)c(OC)c1 | i
O=C(CC1C(=O)Nc2nc(SCc3ccccc3)nn21)Nc1ccccc1 (stereo not given) | i
Cc1ccc2oc(C(=O)Nc3ccc4c(c3)NC(=O)C(C)O4)cc(=O)c2c1 (stereo not given) | i
O=C(c1ccc(Cl)nc1)N1CCC(c2nn(-c3ccc(Cl)cc3)c(=O)[nH]2)CC1 | i
O=C(c1ccccc1Cl)N1CCc2nc(-c3ccccc3)nc(-c3ccc(Cl)cc3)c2C1 | i
CNc1ccc(-c2noc([C@@H]3CCCN3C3CCC3)n2)cn1 | i
C1=C(c2nc(-c3cccc4[nH]ncc34)cc3c2ccn3Cc2cccnc2)CCOC1 | i
c1cc2c(cc1-c1csc(C3CC3)n1)OCCCO2 | i
Cc1ccc(-c2nnn(CC(=O)N(C)Cc3ccc(Cl)s3)n2)cc1 | i
CCCn1nc(C(=O)OCC(=O)N2CCCc3ccccc32)c2ccccc2c1=O | i
CCO[C@H]1CN(C(=O)CCc2ccc(-c3ccc(Cl)cc3)[nH]2)C[C@@H]1O | 28µM*
O=C(Cc1c[nH]c2ccccc12)NCCOc1ccc(Cl)cc1 | i
Cn1nc(C(=O)Nc2ccc(C(C)(C)C)cc2)c2ccccc2c1=O | i
O=C(CCCc1ccccc1)N1CCC2(CC1)CN(c1ccncn1)CC2CO (stereo not given) | i
COc1ccc(-c2cc3c(nc2OC)nc(CC2CC2)n3C)cc1 | 35µM*

Screening data from PubChem.
